Structures can show the parent of a compound that is named as a salt.
Tests used:
Conditions in all cases: incubation time: 27 h, anaerobic, 37 °C;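 for the amine columns active = adjusted P below 0.05 in both replicates with a change the same way and a mean fold change under 0.8 or over 1.25; inactive = the rest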
[1] = system: Clostridium sporogenes DSM 1664; assay: growth (OD595) fold change vs plate DMSO controls (fold change (ratio)); higher = more growth
Procedure, shortened: (§1)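 Absorbance at 595 nm was read after shaking the anaerobic mGAM cultures, which had grown in 96-well plates for 27 h at 37 °C. After blank subtraction and background correction against 20 µM compound solutions in water, a calibration factor of 5 gave OD values. Growth is the fold change against the median of the plate's DMSO controls. Values are the mean of 2 biological replicates, with fold changes above 1.5 set to NA.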

[2] = system: Escherichia coli IAI1; assay: as above
Procedure, shortened: as §1

[3] = system: Klebsiella aerogenes DSM 30053; assay: as above
Procedure, shortened: as §1

[4] = system: Ruminococcus gnavus DSM 108212; assay: as above
Procedure, shortened: as §1

[5] = system: Klebsiella aerogenes DSM 30053; assay: fold change of Histamine concentration vs plate DMSO controls (fold change (ratio)); higher = more amine produced, active = hit call of the paper (significant change in both replicates, either direction)
Procedure, shortened: (§2)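 Using LC–triple-quadrupole MS with dynamic MRM, amines were quantified against external calibration curves and corrected for drift within each batch. Samples were whole anaerobic mGAM cultures of four gut strains, grown 27 h at 37 °C from OD 0.1 before 1:1 dilution, extracted with cold acetonitrile/methanol containing 0.1% formic acid and centrifuged. Compounds were present at 20 µM final (sweeteners at 50 µM final). The numbers are fold changes versus plate DMSO controls, each the mean of 2 biological replicates.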

[6] = system: Clostridium sporogenes DSM 1664; assay: fold change of Tryptamine concentration vs plate DMSO controls (fold change (ratio)); higher = more amine produced, active = hit call of the paper (significant change in both replicates, either direction)
Procedure, shortened: as §2

[7] = system: Ruminococcus gnavus DSM 108212; assay: as above
Procedure, shortened: as §2

[8] = system: Escherichia coli IAI1; assay: fold change of Putrescine concentration vs plate DMSO controls (fold change (ratio)); higher = more amine produced, active = hit call of the paper (significant change in both replicates, either direction)
Procedure, shortened: as §2

[9] = system: Klebsiella aerogenes DSM 30053; assay: as above
Procedure, shortened: as §2

[10] = system: Escherichia coli IAI1; assay: fold change of Cadaverine concentration vs plate DMSO controls (fold change (ratio)); higher = more amine produced, active = hit call of the paper (significant change in both replicates, either direction)
Procedure, shortened: as §2

[11] = system: Klebsiella aerogenes DSM 30053; assay: as above
Procedure, shortened: as §2

[12] = system: Ruminococcus gnavus DSM 108212; assay: fold change of 2-Phenylethylamine concentration vs plate DMSO controls (fold change (ratio)); higher = more amine produced, active = hit call of the paper (significant change in both replicates, either direction)
Procedure, shortened: as §2

Structure (SMILES)	growth [1]	growth [2]	growth [3]	growth [4]	fold change of Histamine concentration [5]	fold change of Tryptamine concentration [6]	fold change of Tryptamine concentration [7]	fold change of Putrescine concentration [8]	fold change of Putrescine concentration [9]	fold change of Cadaverine concentration [10]	fold change of Cadaverine concentration [11]	fold change of 2-Phenylethylamine concentration [12]
N=C(N)NC(=O)Cc1c(Cl)cccc1Cl [Guanfacine hydrochloride] (20 µM)	0.939	0.961	1.03	0.811	0.903 (inactive)	0.953 (inactive)	1.01 (inactive)	1.02 (inactive)	0.99 (inactive)	1.01 (inactive)	1.01 (inactive)	1.02 (inactive)
CN(C)CCC=C1c2ccccc2COc2ccccc21 [Doxepin hydrochloride] (20 µM)	1.04	0.995	0.978	0.833	0.999 (inactive)	0.959 (inactive)	0.977 (inactive)	1.03 (inactive)	1 (inactive)	0.919 (inactive)	1 (inactive)	0.921 (inactive)
CC[C@H](C)C(=O)O[C@H]1C[C@H](O)C=C2C=C[C@H](C)[C@H](CC[C@@H](O)C[C@@H](O)CC(=O)O)[C@H]21 [Pravastatin] (20 µM)	0.87	1.09	0.973	1.15	1.1 (inactive)	1.12 (inactive)	1.08 (inactive)	1.11 (inactive)	0.975 (inactive)	0.904 (inactive)	1.01 (inactive)	1.1 (inactive)
COc1ccccc1OCC(O)COC(N)=O (stereo not given) [Methocarbamol] (20 µM)	1.03	1	1.03	1.12	1.06 (inactive)	1.02 (inactive)	0.963 (inactive)	0.998 (inactive)	1.01 (inactive)	0.986 (inactive)	0.987 (inactive)	0.95 (inactive)
CCCCOCCOCCOCc1cc2c(cc1CCC)OCO2 (20 µM)	1.07	1.02	1.03	1.09	0.98 (inactive)	1.03 (inactive)	1.04 (inactive)	1 (inactive)	1 (inactive)	1.02 (inactive)	1 (inactive)	1.06 (inactive)
OC[C@H]1O[C@@H](O[C@H]2[C@H](O)[C@@H](O)[C@H](O)O[C@@H]2CO)[C@H](O)[C@@H](O)[C@H]1O [Lactose] (50 µM)	0.993	1.02	1.05	1.07	1.01 (inactive)	0.96 (inactive)	0.989 (inactive)	1.03 (inactive)	1.01 (inactive)	0.984 (inactive)	1.02 (inactive)	0.976 (inactive)
CC(=O)[C@H]1CC[C@H]2[C@@H]3CCC4=CC(=O)CC[C@]4(C)[C@H]3CC[C@]12C [Progesterone] (20 µM)	1.08	1.02	1.05	0.651	0.893 (inactive)	1.04 (inactive)	0.981 (inactive)	1.07 (inactive)	0.961 (inactive)	1.03 (inactive)	1.02 (inactive)	0.95 (inactive)
CC(=O)OC[C@H]1O[C@@H](n2ncc(=O)[nH]c2=O)[C@H](OC(C)=O)[C@@H]1OC(C)=O [Azaribine] (20 µM)	1.22	1.01	1	1.18	0.978 (inactive)	0.997 (inactive)	0.988 (inactive)	1.05 (inactive)	1.04 (inactive)	0.944 (inactive)	1.02 (inactive)	0.96 (inactive)
CC1(C)S[C@@H]2[C@H](NC(=O)C(c3ccccc3)S(=O)(=O)O)C(=O)N2[C@H]1C(=O)O (stereo not given in full) [Sulbenicillin sodium salt] (20 µM)	0	0.378	0.634	0	1.18 (inactive)	0.0125 (active)	0.086 (active)	1.84 (inactive)	0.969 (inactive)	1.87 (active)	1.08 (inactive)	0.0641 (active)
Nc1cc(C(Cl)=C(Cl)Cl)c(S(N)(=O)=O)cc1S(N)(=O)=O [Clorsulon] (20 µM)	1.04	0.963	0.957	0.922	1.15 (inactive)	0.998 (inactive)	1.02 (inactive)	1.02 (inactive)	1.03 (inactive)	0.981 (inactive)	0.978 (inactive)	1.01 (inactive)
Cc1ccsc1/C=C/C1=NCCCN1C [Morantel tartrate] (20 µM)	1.2	1.07	1.08	1.08	0.92 (inactive)	0.936 (inactive)	0.918 (inactive)	1.01 (inactive)	1 (inactive)	1.03 (inactive)	1.01 (inactive)	0.957 (inactive)
Cc1scc2c1N(C(=O)CN1CCN(C)CC1)c1ccccc1NC2=O [Telenzepine dihydrochloride] (20 µM)	1.09	1.07	1	1.01	0.927 (inactive)	1.01 (inactive)	1.01 (inactive)	1.06 (inactive)	0.984 (inactive)	1 (inactive)	1.01 (inactive)	0.964 (inactive)
O=C1CCc2cc(OCCCCc3nnnn3C3CCCCC3)ccc2N1 [Cilostazol] (20 µM)	1.06	0.963	0.98	0.879	1.04 (inactive)	1.02 (inactive)	0.994 (inactive)	1.01 (inactive)	1.03 (inactive)	1.03 (inactive)	0.995 (inactive)	0.936 (inactive)
O=C1c2ccccc2C(=O)C1c1ccccc1 [Phenindione] (20 µM)	1.17	0.963	0.969	1.07	1.08 (inactive)	1 (inactive)	1.01 (inactive)	0.958 (inactive)	1 (inactive)	0.984 (inactive)	0.976 (inactive)	0.977 (inactive)
Cc1cccc(C)c1NC(=O)C1CCCCN1C (stereo not given) [Mepivacaine hydrochloride] (20 µM)	1.21	1.02	1.08	0.946	0.905 (inactive)	1.02 (inactive)	1.06 (inactive)	1 (inactive)	0.977 (inactive)	1 (inactive)	1.01 (inactive)	1.05 (inactive)
COc1cc(C(=O)OCCCN2CCCN(CCCOC(=O)c3cc(OC)c(OC)c(OC)c3)CC2)cc(OC)c1OC [Dilazep dihydrochloride] (20 µM)	1.06	1.07	0.99	0.894	0.938 (inactive)	1.08 (inactive)	1.09 (inactive)	1.01 (inactive)	0.937 (inactive)	0.968 (inactive)	1.01 (inactive)	1.12 (inactive)
CCCc1ncc(C[n+]2ccccc2C)c(N)n1 [Amprolium hydrochloride] (20 µM)	1.01	0.954	0.982	0.95	1.01 (inactive)	1 (inactive)	1.11 (inactive)	0.995 (inactive)	0.941 (inactive)	0.936 (inactive)	1.03 (inactive)	1.15 (inactive)
Oc1ccc(OCc2ccccc2)cc1 [Monobenzone] (20 µM)	1.21	0.897	1.11	1.03	0.974 (inactive)	1.02 (inactive)	0.872 (inactive)	0.884 (inactive)	1.01 (inactive)	0.978 (inactive)	0.996 (inactive)	0.828 (inactive)
CC(C(O)c1ccc(O)cc1)N1CCC(Cc2ccccc2)CC1 (stereo not given) [Ifenprodil tartrate] (20 µM)	1.02	1.12	1.03	0.985	0.977 (inactive)	1.02 (inactive)	1.03 (inactive)	1.08 (inactive)	0.973 (inactive)	0.947 (inactive)	1 (inactive)	0.992 (inactive)
CCCCNc1cc(C(=O)O)cc(S(N)(=O)=O)c1Oc1ccccc1 [Bumetanide] (20 µM)	1.19	1.01	1	0.971	0.994 (inactive)	1.03 (inactive)	1.05 (inactive)	1.04 (inactive)	1.02 (inactive)	1.03 (inactive)	1 (inactive)	1.07 (inactive)
CCOC(=O)C(C)(C)Oc1ccc(Cl)cc1 [Clofibrate] (20 µM)	1.24	1.23	1.03	0.977	1.07 (inactive)	1.04 (inactive)	1 (inactive)	1.18 (inactive)	1.03 (inactive)	0.919 (inactive)	0.996 (inactive)	0.97 (inactive)
CC(C(=O)O)c1ccc(C(=O)c2cccs2)cc1 (stereo not given) [Suprofen] (20 µM)	1.08	0.983	0.986	0.974	1.03 (inactive)	1.04 (inactive)	1.09 (inactive)	0.954 (inactive)	0.995 (inactive)	1.01 (inactive)	0.986 (inactive)	1.08 (inactive)
CN(C)CCN(Cc1cccs1)c1ccccn1 [Methapyrilene hydrochloride] (20 µM)	1.04	1	1	1.2	0.994 (inactive)	1.02 (inactive)	1.05 (inactive)	0.892 (inactive)	0.993 (inactive)	1.18 (inactive)	0.985 (inactive)	1.08 (inactive)
CC(=O)Oc1cc(C(C)C)c(OCCN(C)C)cc1C [Moxisylyte hydrochoride] (20 µM)	1.11	1.04	1.03	1.22	0.989 (inactive)	0.957 (inactive)	1.04 (inactive)	0.997 (inactive)	1.03 (inactive)	0.986 (inactive)	1 (inactive)	0.982 (inactive)
O=C1OCCN1/N=C/c1ccc([N+](=O)[O-])o1 [Furazolidone] (20 µM)	0.395	1.04	0.855	1.22	0.991 (inactive)	0.402 (inactive)	0.973 (inactive)	0.81 (inactive)	0.937 (inactive)	1.75 (active)	1 (inactive)	1.11 (inactive)

— the supplement of paper PMC12494721
